Assay results as given in PubChem BioAssay.

Key:
[1] = test system: Human papillomavirus type 1a protein E7 (residues 44-93); experiment: small molecules binding HPV E7 44-93 – biochemical, small-molecule microarray, residues 44-93, 635 nm fluorescence, primary screen (AID 1108); conditions: fluorescence 635 nm, higher = more signal;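 further: E7 fragment applied at 1 µg/mL in TBST for 1 h at 4 C; score combines spot fluorescence with its signal to noise ratio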
[2] = hepatitis C replication reporter changes, two-sided – Huh7 cells, luciferase reporter, HCV replication inhibitor project, primary screen (AID 1109); conditions: Huh7 HCV replicon luciferase reporter, 48 h; higher = more signal;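 further: huh7 hepatoma cells harbouring a luciferase neomycin HCV replicon reporter; luciferase luminescence as measure of HCV replicon replication; test concentration not given here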
[3] = target: Left-right determination factor 2 (Homo sapiens) (UniProt O00292); experiment: small molecules binding LEFTY2 protein – biochemical, small-molecule microarray, 635 nm fluorescence scan, primary screen (AID 1110); conditions: higher = more signal
Sequence of Left-right determination factor 2 (Homo sapiens) (O00292 whole entry, looked up): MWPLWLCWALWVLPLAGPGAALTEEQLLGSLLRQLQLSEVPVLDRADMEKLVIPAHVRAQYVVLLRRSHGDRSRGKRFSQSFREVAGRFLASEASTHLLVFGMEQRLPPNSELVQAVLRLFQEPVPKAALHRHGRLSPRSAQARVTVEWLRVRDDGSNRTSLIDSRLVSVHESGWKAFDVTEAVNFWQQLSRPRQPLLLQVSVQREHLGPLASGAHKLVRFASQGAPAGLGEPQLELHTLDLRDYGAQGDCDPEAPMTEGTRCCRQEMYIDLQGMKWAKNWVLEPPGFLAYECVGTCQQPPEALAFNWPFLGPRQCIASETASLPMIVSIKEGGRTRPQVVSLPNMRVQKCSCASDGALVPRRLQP

[4] = target: Calmodulin-1 (Homo sapiens) (UniProt P0DP23); experiment: small molecules binding calmodulin-1 with EGTA – biochemical, small-molecule microarray, Cy5-labelled CALM1, profiling panel (AID 1111); conditions: Cy5-CALM1 binding fluorescence, higher = more signal;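 further: labelled calmodulin applied in Tris saline Tween buffer holding calcium plus EGTA and DTT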
[5] = target: Calmodulin-1 (Homo sapiens) (UniProt P0DP23); experiment: small molecules binding Ca-loaded calmodulin-1 – biochemical, small-molecule microarray, Cy5-labelled CALM1, plus calcium, artefact control for SMM control-protein annotation, profiling panel (AID 1112); conditions: Cy5-CALM1 binding fluorescence, higher = more signal;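 further: score merges spot fluorescence with signal to noise from triplicate slides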
[6] = probe aWnt5a binding to arrayed compounds – biochemical, biotinylated probe, 635/667 nm fluorescence, primary screen (AID 1113); conditions: small-molecule microarray, higher = more signal;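 further: score merges 667 nm fluorescence intensity with signal-to-noise per printed feature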
[7] = probe aShh binding to arrayed compounds – biochemical, biotinylated probe, 635/667 nm fluorescence, primary screen (AID 1114); conditions: small-molecule microarray, higher = more signal;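 further: probe is biotin-labelled aShh protein from a stem cell growth factor screen; measures binding of labelled protein to compounds printed on the slide; score merges feature fluorescence at 667 nm with signal-to-noise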
[8] = probe aNog binding to arrayed compounds – biochemical, biotinylated probe, 635/667 nm fluorescence, primary screen (AID 1115); conditions: small-molecule microarray, higher = more signal;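 further: probe is biotinylated aNog protein used at 0.15 µg/mL for 1 h at 4 C; z-score combines 667 nm fluorescence of each spot with its signal to noise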
[9] = target: Torsin-1A-interacting protein 1 (Homo sapiens) (UniProt Q5JTV8); experiment: compound microarray binding of lysate hLAP1 – cell lysate, small-molecule microarray, COS7 lysate, 635/667 nm fluorescence, primary screen (AID 1116); conditions: 635 nm fluorescence, higher = more signal
Sequence of Torsin-1A-interacting protein 1 (Homo sapiens) (Q5JTV8 whole entry, looked up): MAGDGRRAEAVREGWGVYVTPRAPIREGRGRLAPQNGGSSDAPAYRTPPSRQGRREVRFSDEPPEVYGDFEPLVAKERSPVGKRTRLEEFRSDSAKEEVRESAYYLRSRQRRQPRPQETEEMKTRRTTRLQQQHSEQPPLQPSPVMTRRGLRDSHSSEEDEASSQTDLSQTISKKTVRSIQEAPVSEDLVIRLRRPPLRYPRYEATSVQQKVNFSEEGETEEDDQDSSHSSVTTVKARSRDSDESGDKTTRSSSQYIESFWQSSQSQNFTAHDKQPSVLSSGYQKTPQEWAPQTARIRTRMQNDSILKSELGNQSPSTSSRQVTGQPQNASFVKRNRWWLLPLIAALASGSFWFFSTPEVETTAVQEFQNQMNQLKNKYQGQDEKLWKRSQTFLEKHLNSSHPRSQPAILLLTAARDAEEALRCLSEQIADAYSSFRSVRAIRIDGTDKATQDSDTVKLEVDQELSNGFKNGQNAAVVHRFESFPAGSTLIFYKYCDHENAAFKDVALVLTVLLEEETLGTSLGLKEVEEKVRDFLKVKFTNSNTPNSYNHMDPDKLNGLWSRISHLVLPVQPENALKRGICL

[10] = target: Alpha-bungarotoxin (Bungarus multicinctus) (UniProt P60615); experiment: compounds binding labelled alpha-BTX control protein – biochemical, small-molecule microarray, Alexa647 label, 635/667 nm fluorescence, artefact control for SMM control protein annotation, profiling panel (AID 1117); conditions: alpha-BTX-A647 binding fluorescence, higher = more signal
Sequence of Alpha-bungarotoxin (Bungarus multicinctus) (P60615 whole entry, looked up): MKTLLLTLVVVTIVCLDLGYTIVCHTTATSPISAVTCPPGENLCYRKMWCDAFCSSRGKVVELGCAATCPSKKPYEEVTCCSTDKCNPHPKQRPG

Structure (SMILES)	composite z-score [1]	z-score [2]	composite z-score [3]	composite z-score [4]	composite z-score [5]	composite z-score [6]	composite z-score [7]	composite z-score [8]	composite z-score [9]	composite z-score [10]
COc1ccc(O[C@H]2C=C[C@@H](c3ccccc3)O[C@@H]2CO)cc1	-0.438	0.231	0.213	-0.329	-0.643	-0.148	0.0278	0.041	0.171	0.441
COC(=O)CC=C[C@@H](C)[C@@H](C=NOC[C@@H](O)[C@H]1O[C@@H]2OC(C)(C)O[C@@H]2[C@H]1O)OC	0.416	-0.594	0.638	-0.139	-0.565	-0.012	-0.0035	-0.234	0.422	0.265
O=C1C[C@@H](O)[C@@H](O)[C@@H]2[C@@H]3C(=O)N(Cc4ccccc4)C(=O)[C@@H]3CC[C@H]12	-0.234	-0.0156	0.804	0.0302	-0.344	-0.0869	-0.138	0.0369	0.432	0.848
COc1cccc([C@H](O)Cn2cc(-c3ccc(CON=C(C)C)cc3)nn2)c1	-1.42	-0.657	0.323	-0.851	-0.679	0.123	-0.229	-0.172	0.56	-0.713
CCOC(=O)[C@H](Cc1ccccc1)NC(=O)CCC1CC(OC(=O)NCCc2ccc(F)cc2)CC2(CCCC(COC(=O)NCc3cccc(C(F)(F)F)c3)O2)O1 (stereo not given in full)	1.3	-1.8	0.763	1.43	0.465	-0.154	-0.221	0.0498	0.109	1.04
CC(CCN1CCc2nc(-c3ccccc3)c(-c3ccccc3)cc2C1)=NO[C@@H](C)c1cc(-c2c(C)cc(C)cc2C)no1	-0.324	-1.47	-0.372	0.445	-0.0323	-0.256	-0.428	-0.0211	-0.0029	1.33
CCCNC(=O)OC[C@H]1O[C@H](CCON=C[C@@H](NS(=O)(=O)c2ccc(C)cc2)[C@H](C)C=CCC(=O)OC)C=C[C@@H]1Oc1ccc(OC)cc1	0.186	-1.65	0.65	-1.21	-1	-0.117	-0.138	-0.0312	0.247	0.0462
COC(=O)CC=C[C@@H](C)[C@@H](C=NOC(C)CN1CCCCc2nc(C)c(C)cc21)OC (stereo not given in full)	1.04	-1.23	1.11	-0.452	-1.05	-0.1	-0.138	-0.619	0.449	0.143
CCOC(=O)[C@H](CC(C)C)NC(=O)CCC1CC(OC(=O)NCc2ccc3c(c2)OCO3)CC2(CCCC(COC(=O)NCCC(C)C)O2)O1 (stereo not given in full)	-0.527	0.752	0.0162	-0.344	-0.365	-0.184	-0.283	-0.295	0.0461	0.0789
CCN1C(=O)[C@H]2[C@H]3[C@H](O)[C@H](O)CC(=NO[C@@H](C)c4cc(-c5c(C)cc(C)cc5C)no4)[C@@H]3CC[C@H]2C1=O	1.02	-0.946	0.685	0.224	-0.525	-0.0799	-0.0146	-0.177	0.952	1.02
COC(=O)CC=C[C@@H](C)[C@@H](C=NOC(C)CN1CCCc2nc(C)c(C)cc21)NS(=O)(=O)c1ccc(C)cc1 (stereo not given in full)	1.09	-1.05	0.817	-0.481	-0.56	-0.0758	0.213	-0.0172	0.232	-0.0193
CC(CCN1CCCc2nc(C)c(C)cc21)=NOC[C@@H](O)COCc1ccco1	-2.03	-0.62	1.73	0.264	-2.31	0.937	2.26	1.75	2.57	1.94
COCC#Cc1ccc([C@@H]2N[C@H](C(=O)O)CC[C@H]2C)cc1	-0.216	0.958	0.794	-0.292	0	-0.224	-0.117	-0.186	-0.416	0.0645
CCOC(=O)[C@H](Cc1ccccc1)NC(=O)CCC1CC(OC(=O)NCc2cccc3ccccc23)CC2(CCCC(COC(=O)NCC3CCCCC3)O2)O1 (stereo not given in full)	1.33	-1.48	0.643	0.297	-0.525	-0.0445	0.0596	-0.142	0.128	0.746
CCN1C(=O)[C@H]2[C@H]3[C@H](O)[C@H](O)CC(=NOC(C)CN4CCCc5nc(C)c(C)cc54)[C@@H]3CC[C@H]2C1=O (stereo not given in full)	0.562	-1.21	0.803	-0.528	-1.03	-0.0478	0.275	0.182	0.304	-0.0882
COc1ccc(COC(=O)NN=C2C[C@@H](O)[C@@H](O)[C@@H]3[C@@H]4C(=O)N(C(C)(C)C)C(=O)[C@@H]4CC[C@@H]23)cc1	0.653	-0.828	1.27	1.19	-0.306	-0.0566	-0.0626	0.0498	0.207	0.751
COC(=O)[C@@H]1CC[C@H](C)[C@@H](c2ccc(C)cc2)N1C(=O)c1ccc(C=NO[C@@H](C)c2cc(-c3c(C)cc(C)cc3C)no2)cc1	1.04	-0.542	0.45	0.0785	-0.37	-0.0236	-0.141	0.0373	0.722	0.208

Structure (SMILES)	composite z-score [1]	z-score [2]	composite z-score [3]	composite z-score [4]	composite z-score [5]	composite z-score [6]	composite z-score [7]	composite z-score [8]	composite z-score [9]	composite z-score [10]
Cc1ccc(S(=O)(=O)N[C@@H]2COC(=O)CC=C[C@@H](C)[C@H](NS(=O)(=O)c3ccc(C)cc3)COC(=O)[C@H](C)NC(=O)CC=C[C@H]2C)cc1	-1.64	0.311	0.846	-0.683	-0.951	-0.194	-0.221	0.122	-0.123	-0.621
O=C1C=C[C@@H](O)[C@@H]2[C@@H]3C(=O)N(c4cccc(Oc5ccccc5)c4)C(=O)[C@@H]3CC[C@@H]12	0.242	-2.07	0.594	-0.203	-0.477	-0.152	-0.0626	-0.381	0.503	0.0671
C#CCCCON=C1C[C@@H](O)[C@@H](O)[C@@H]2[C@@H]3C(=O)N([C@@H](C)c4ccccc4)C(=O)[C@@H]3CC[C@@H]12	-0.31	1.14	0.201	-0.172	-0.274	-0.166	-0.0553	0.167	-0.512	0.46
CCCNC(=O)OC[C@H]1O[C@H](CCON=C[C@@H](C)[C@H](OCc2ccccc2)C(C)C)C=C[C@@H]1Oc1ccc(OC)cc1	0.427	-2.17	0.182	-0.755	-0.515	-0.156	-0.484	-0.196	-0.163	0.297
O=C1[C@H]2[C@H]3[C@H](O)[C@H](O)CC(=NOC[C@@H](O)COCc4ccco4)[C@@H]3CC[C@H]2C(=O)N1Cc1ccc2c(c1)OCO2	-0.772	0.0878	1.44	-0.982	-2.03	-0.172	-0.123	-0.34	0.0886	0.0167
CC(=O)OC[C@H]1O[C@H](CC=NO[C@@H](C)c2cn([C@H](CO)Cc3ccccc3)nn2)C=C[C@@H]1OC(C)=O	0.949	-1.02	0.656	-0.16	-0.174	-0.176	0.194	0.158	1.03	1.56
CCC1=NOC(CCC2CC(OC(=O)NCc3cccc4c3OCO4)CC3(CCCC(COC(=O)NCCc4ccc(Cl)cc4)O3)O2)C1 (stereo not given)	0.916	-0.0374	0.304	-0.257	-0.532	-0.142	-0.16	-0.402	-0.342	-0.148
C=CC[C@@H]1C=C[C@H](ON=C[C@@H](NS(=O)(=O)c2ccc(C)cc2)[C@H](C)C=CCC(=O)OC)[C@@H](CO)O1	-0.782	-0.0493	0.917	-0.83	-0.984	-0.13	-0.138	-0.402	0.269	0.452
C[C@@H]1CC[C@H]2C(=O)O[C@@H](CN=[N+]=[N-])CN2[C@H]1c1ccc(Br)cc1	1.23	-4.98	0.672	0.169	-0.425	-0.262	-0.32	-0.571	0.0942	0.601
O=C1[C@H]2[C@H]3[C@H](O)[C@H](O)CC(=NO[C@@H]4O[C@H](CO)[C@@H](O)[C@H](O)[C@H]4O)[C@@H]3CC[C@H]2C(=O)N1C[C@@H]1CCCO1	1.3	-0.682	0.495	-0.158	-0.572	-0.28	-0.0769	-0.238	-0.0974	-0.103
CCOC(=O)[C@H](Cc1ccccc1)NC(=O)CCC1CC(OC(=O)NCCc2ccc(F)cc2)CC2(CCCC(COC(=O)NCCOc3ccccc3)O2)O1 (stereo not given in full)	1.4	-1.05	0.701	0.483	-0.296	-0.0721	-0.0709	-0.28	0.306	0.472
CCOC(=O)[C@H](CC(C)C)NC(=O)CCC1CC(OC(=O)NCc2ccc3c(c2)OCO3)CC2(CCCC(COC(=O)NCc3ccccc3)O2)O1 (stereo not given in full)	1.37	-0.0695	0.355	0.562	-0.158	0.0799	-0.153	-0.074	0.137	0.461
CC[C@@H](c1ccccc1)n1c(=O)n2n(c1=O)[C@H]1[C@H](O)[C@@H]3O[C@@H]3C(=NOCc3ccccc3)[C@H]1CC2	0.502	-4.13	0.244	0.207	-0.258	-0.107	-0.0146	-0.0606	-0.0058	0.919
COC(=O)C1=C(C)N(Cc2ccccc2)C2=C3C(=O)OCC[C@@H]3[C@@](O)(C(=O)OC)C(=O)N2[C@@H]1c1ccccc1	-0.0816	0.935	0.528	-0.0583	-0.689	-0.13	0.0278	-0.189	-0.207	0.415
COC(=O)[C@@H]1CC[C@H](C)[C@@H](c2ccc(Br)cc2)N1	-1.28	-0.178	0.0281	-0.0261	0.394	0.0375	0.261	0.101	0.488	0.234
CCOC(=O)[C@H](CC(C)C)NC(=O)CCC1CC(OC(=O)NCCc2ccc(F)cc2)CC2(CCCC(COC(=O)NCCCN3CCCC3=O)O2)O1 (stereo not given in full)	0.681	-1.2	0.491	0.116	-0.0004	0.0108	-0.2	-0.451	0.422	1.54
CC(CCN1CCCc2nc(C)c(C)cc21)=NOC[C@@H](C)[C@H](OCc1ccccc1)C(C)C	-1.39	-0.148	-0.196	-1	-0.387	-0.0685	-0.138	-0.255	-0.187	-1.1
